# Active and inactive are the calls of the source.
# What was measured:
# [1] = test system: Wnt5a (protein binding on small-molecule microarray); assay: small molecules binding Wnt5a protein – biophysical, small-molecule microarray, 635/667 nm fluorescence, primary screen (AID 1142); details: 635 nm fluorescence, higher = more signal;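 note: fluorescence read at 667 nm with signal to noise per printed feature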
# [2] = ATP-based viability of Huh7 replicon cells – cell-based, CellTiter-Glo luminescence, basal, 48 h, cytotoxicity control for HCV replication inhibitor project, primary screen (AID 1143); details: higher = more signal, called active from +8 up or from −8 down;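 note: Huh7 hepatoma cells carrying a hepatitis C replication reporter with no stimulus; test concentration not given here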
# [3] = basal CRE-LacZ reporter activity in PC12 – cell-based, unstimulated, primary screen (AID 1145); details: no forskolin, luminescence, 4.5 h, higher = more signal, called active from +8 up or from −8 down
# [4] = forskolin-driven CRE-LacZ activity in PC12 – cell-based, CRE-LacZ reporter, forskolin-stimulated, primary screen (AID 1146); details: luminescence, 4.5 h, higher = more signal, called active from +8 up or from −8 down;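 note: PC12 cells with 6xCRE LacZ reporter stimulated by forskolin 10 µM; beta-galactosidase reporter signal reflecting CREB driven transcription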
# [5] = molecular target: Streptavidin (Streptomyces avidinii) (UniProt P22629); assay: compounds binding control protein streptavidin – biophysical, small-molecule microarray, 635/667 nm fluorescence, artefact control for SMM compound annotation, primary screen (AID 1147); details: higher = more signal;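 note: signal reflects streptavidin binding to arrayed compounds as a control protein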
# Sequence of Streptavidin (Streptomyces avidinii) (P22629 whole entry, looked up): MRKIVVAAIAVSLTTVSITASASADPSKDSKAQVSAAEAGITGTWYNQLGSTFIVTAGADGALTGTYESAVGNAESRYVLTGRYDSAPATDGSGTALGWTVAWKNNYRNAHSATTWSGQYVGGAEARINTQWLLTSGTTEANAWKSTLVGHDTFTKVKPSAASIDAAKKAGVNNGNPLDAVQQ
# [6] = probe aInhba binding on compound microarray – biochemical, small-molecule microarray, 635/667 nm fluorescence, primary screen (AID 1148); details: higher = more signal;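 note: score merges 667nm spot fluorescence with signal-to-noise for antibody binding to printed compounds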
# Torsin-1A (Homo sapiens) [7] = molecular target: Torsin-1A (Homo sapiens) (UniProt O14656); assay: TOR1A wild-type binding on microarray – cell lysate, small-molecule microarray, lysate, 635/667 nm, primary screen (AID 1149); details: COS7 hTOR1A-WT lysate, 635 nm fluorescence, higher = more signal
# Sequence of Torsin-1A (Homo sapiens) (O14656 whole entry, looked up): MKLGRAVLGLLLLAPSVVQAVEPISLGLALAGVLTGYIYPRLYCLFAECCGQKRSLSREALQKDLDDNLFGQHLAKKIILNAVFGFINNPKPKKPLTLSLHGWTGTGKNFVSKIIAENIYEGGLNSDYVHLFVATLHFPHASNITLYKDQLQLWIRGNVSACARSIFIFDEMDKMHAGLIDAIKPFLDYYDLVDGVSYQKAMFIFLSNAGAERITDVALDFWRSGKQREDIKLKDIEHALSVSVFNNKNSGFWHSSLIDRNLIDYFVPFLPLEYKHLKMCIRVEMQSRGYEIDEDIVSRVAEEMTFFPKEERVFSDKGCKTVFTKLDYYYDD
# Torsin-1A (Homo sapiens) [8] = molecular target: Torsin-1A (Homo sapiens) (UniProt O14656); assay: torsin A mutant lysate binding on microarrays – cell lysate, small-molecule microarray, COS7 lysate, 635/667 nm fluorescence, primary screen (AID 1150); details: COS7 hTOR1A mutant lysate, 635 nm fluorescence, higher = more signal;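 note: score pools 667 nm emission and signal to noise measuring lysate protein binding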
# [9] = test system: Sonic hedgehog protein (Shh); assay: Sonic hedgehog microarray binding compounds – biochemical, small-molecule microarray, 635/667 nm fluorescence, primary screen (AID 1151); details: 635 nm fluorescence, higher = more signal;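 note: Shh protein binding to compounds spotted on small-molecule microarray slides; score combines spot fluorescence intensity with signal-to-noise across triplicate slides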
# [10] = optical density shifts of acrAB sulA E. coli – strain DRC41, OD650, 48 h, E. coli filamentation inducer project, primary screen (AID 1152); details: higher = more signal, called active from +8 up or from −8 down;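 note: E. coli MC1000 strain DRC41 lacking acrAB efflux pump and sulA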
# [11] = probe aLefty1 binding on compound microarray – biochemical, small-molecule microarray, 635/667 nm fluorescence, primary screen (AID 1153); details: higher = more signal;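 note: score merges spot fluorescence with signal-to-noise ratio from the scanned slide images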
# [12] = plasmodial surface anion channel blockers, osmotic lysis – cell-based, P. falciparum Indochina, OD700, 1 h, primary screen (AID 1154); details: P. falciparum Indochina infected RBC osmotic lysis, higher = more signal, called active from +8 up or from −8 down
# [13] = plasmodial surface anion channel blockers, osmotic lysis – cell-based, P. falciparum Indochina, OD700, 2 h, primary screen (AID 1155);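 note: lysis reports solute entry through the parasite surface anion channel PSAC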; details: P. falciparum Indochina infected erythrocytes, higher = more signal, called active from +8 up or from −8 down
# [14] = changes in parasitized red cell lysis, either direction – P. falciparum Indochina, OD700, 3 h, PSAC antagonist project, primary screen (AID 1156); details: P. falciparum-infected erythrocytes, osmotic lysis, higher = more signal, called active from +8 up or from −8 down
# [15] = plasmodial surface anion channel blockers, osmotic lysis – cell-based, P. falciparum Indochina, OD700, 18 h, primary screen (AID 1157); details: P. falciparum Indochina infected erythrocytes, osmotic lysis OD700, 18 h; higher = more signal, called active from +8 up or from −8 down
# [16] = S6 kinase pathway phospho-S6 level changes – cell-based, A549, cytoblot, luminescence, serum-stimulated, primary screen (AID 1158); details: 5 h, higher = more signal;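 note: serum-stimulated A549 lung adenocarcinoma cells; signal is phosphorylated S6 detected by cytoblot immunostaining with HRP secondary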
# [17] = molecular target: NADPH oxidase 2 (Homo sapiens) (UniProt P04839); assay: compounds shifting NOX2 Amplex Red fluorescence – cell-based, HEK293-NOX2, PMA-stimulated, NOX inhibitor project, primary screen (AID 1159); details: 45 min, higher = more signal, called active from +8 up or from −8 down; note: test concentration not given here
# Sequence of NADPH oxidase 2 (Homo sapiens) (P04839 whole entry, looked up): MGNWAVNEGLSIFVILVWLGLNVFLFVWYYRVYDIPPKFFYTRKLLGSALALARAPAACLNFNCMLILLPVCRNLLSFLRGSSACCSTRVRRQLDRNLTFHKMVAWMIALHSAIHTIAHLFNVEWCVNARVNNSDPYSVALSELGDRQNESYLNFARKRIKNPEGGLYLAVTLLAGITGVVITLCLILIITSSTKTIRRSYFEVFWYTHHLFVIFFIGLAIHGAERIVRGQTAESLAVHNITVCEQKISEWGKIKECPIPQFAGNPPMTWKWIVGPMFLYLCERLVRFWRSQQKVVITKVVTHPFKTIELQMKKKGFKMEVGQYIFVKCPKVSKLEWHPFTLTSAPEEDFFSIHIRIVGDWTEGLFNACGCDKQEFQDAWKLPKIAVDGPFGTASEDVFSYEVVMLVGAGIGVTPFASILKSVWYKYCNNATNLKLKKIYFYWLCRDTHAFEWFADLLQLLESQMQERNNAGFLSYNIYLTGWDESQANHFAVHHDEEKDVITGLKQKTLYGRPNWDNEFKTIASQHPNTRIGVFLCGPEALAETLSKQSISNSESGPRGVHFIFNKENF
# [18] = molecular target: NADPH oxidase 4 (Homo sapiens) (UniProt Q9NPH5); assay: compounds shifting NOX4 Amplex Red fluorescence – cell-based, HEK293-NOX4, tetracycline-induced, NOX inhibitor project, primary screen (AID 1160); details: HEK293-NOX4, Amplex Red H2O2 fluorescence, 45 min; higher = more signal, called active from +8 up or from −8 down
# Sequence of NADPH oxidase 4 (Homo sapiens) (Q9NPH5 whole entry, looked up): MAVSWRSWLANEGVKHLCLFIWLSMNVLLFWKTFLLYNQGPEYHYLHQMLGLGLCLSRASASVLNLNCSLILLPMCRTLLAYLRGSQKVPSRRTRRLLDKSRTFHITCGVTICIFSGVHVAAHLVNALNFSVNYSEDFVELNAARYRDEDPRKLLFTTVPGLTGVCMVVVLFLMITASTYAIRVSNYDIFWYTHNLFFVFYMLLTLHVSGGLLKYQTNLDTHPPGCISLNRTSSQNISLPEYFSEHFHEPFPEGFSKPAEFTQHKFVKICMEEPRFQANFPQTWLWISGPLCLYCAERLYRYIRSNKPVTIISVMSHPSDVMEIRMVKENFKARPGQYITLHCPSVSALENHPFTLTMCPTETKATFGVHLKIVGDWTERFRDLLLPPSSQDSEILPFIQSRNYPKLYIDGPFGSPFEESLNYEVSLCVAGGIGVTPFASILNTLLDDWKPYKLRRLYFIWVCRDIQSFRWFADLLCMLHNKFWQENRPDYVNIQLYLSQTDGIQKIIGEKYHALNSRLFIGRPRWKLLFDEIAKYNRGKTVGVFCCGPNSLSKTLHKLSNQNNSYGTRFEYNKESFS
# [19] = molecular target: NADPH oxidase 5 (Homo sapiens) (UniProt Q96PH1); assay: compounds shifting NOX5 Amplex Red fluorescence – cell-based, HEK293-NOX5, NOX inhibitor project, primary screen (AID 1161); details: HEK293-NOX5, ionomycin, 45 min, higher = more signal
# Sequence of NADPH oxidase 5 (Homo sapiens) (Q96PH1 whole entry, looked up): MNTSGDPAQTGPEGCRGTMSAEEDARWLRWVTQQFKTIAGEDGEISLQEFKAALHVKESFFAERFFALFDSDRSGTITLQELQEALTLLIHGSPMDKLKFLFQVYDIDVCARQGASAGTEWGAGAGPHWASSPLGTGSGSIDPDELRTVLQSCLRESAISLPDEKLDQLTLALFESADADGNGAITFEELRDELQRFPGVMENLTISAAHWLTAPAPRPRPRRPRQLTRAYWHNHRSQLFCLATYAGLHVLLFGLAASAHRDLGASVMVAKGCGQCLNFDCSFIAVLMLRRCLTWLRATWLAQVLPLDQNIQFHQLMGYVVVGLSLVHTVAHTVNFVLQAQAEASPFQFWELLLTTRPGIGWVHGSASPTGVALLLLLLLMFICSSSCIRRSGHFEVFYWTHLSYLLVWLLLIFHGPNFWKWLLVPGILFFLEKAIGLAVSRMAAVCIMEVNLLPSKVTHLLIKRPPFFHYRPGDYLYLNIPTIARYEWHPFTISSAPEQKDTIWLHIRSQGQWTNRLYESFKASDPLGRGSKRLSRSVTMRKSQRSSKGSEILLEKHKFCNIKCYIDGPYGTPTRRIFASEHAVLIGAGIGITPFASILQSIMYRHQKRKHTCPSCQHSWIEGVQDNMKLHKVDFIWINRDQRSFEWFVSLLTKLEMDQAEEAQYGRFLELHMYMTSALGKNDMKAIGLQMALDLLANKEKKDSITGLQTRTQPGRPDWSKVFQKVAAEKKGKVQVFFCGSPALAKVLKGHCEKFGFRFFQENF
# [20] = compound effects on lung adenocarcinoma cell viability – A549, calcein-AM fluorescence, 48 h, basal, profiling panel (AID 1162); details: higher = more signal; note: test concentration not given here
structure (smiles),measurement,setting,value
COCCCNC(=O)[C@@]1(Cc2ccccc2CN=[N+]=[N-])COC(c2ccc(OCCCO)cc2)=N1,composite z-score,[1],1.18
same,z-score,[2],-3.41 (inactive)
same,z-score,[3],-0.94 (inactive)
same,z-score,[4],-2.58 (inactive)
same,composite z-score,[5],0.257
same,composite z-score,[6],0.283
same,composite z-score,Torsin-1A (Homo sapiens) [7],1.22
same,composite z-score,Torsin-1A (Homo sapiens) [8],0.669
same,composite z-score,[9],0.13
same,z-score,[10],2.58 (inactive)
same,composite z-score,[11],0.961
same,z-score,[12],26.7 (active)
same,z-score,[13],22 (active)
same,z-score,[14],3.17 (inactive)
same,z-score,[15],3.5 (inactive)
same,z-score,[16],0.989
same,z-score,[17],-2.47 (inactive)
same,z-score,[18],-1.03 (inactive)
same,z-score,[19],-2.89
same,z-score,[20],0.395
O=C1c2ccccc2[C@@]2(Cc3ccccc3N(CC(F)(F)F)C2=O)[C@H](c2ccc(CO)cc2)N1Cc1ccccc1C(F)(F)F,composite z-score,[1],-0.388
same,z-score,[2],-1.02 (inactive)
same,z-score,[3],-0.556 (inactive)
same,z-score,[4],-1.56 (inactive)
same,composite z-score,[5],-1.04
same,composite z-score,[6],-0.224
same,composite z-score,Torsin-1A (Homo sapiens) [7],-1.41
same,composite z-score,Torsin-1A (Homo sapiens) [8],-0.322
same,composite z-score,[9],-0.643
same,z-score,[10],1.43 (inactive)
same,composite z-score,[11],-0.23
same,z-score,[12],0.0937 (inactive)
same,z-score,[13],-0.926 (inactive)
same,z-score,[14],0.593 (inactive)
same,z-score,[15],-1.39 (inactive)
same,z-score,[16],0.936
same,z-score,[17],0.0968 (inactive)
same,z-score,[18],0.396 (inactive)
same,z-score,[19],1.09
same,z-score,[20],1.73
C=CCN1C(=O)[C@@]2(O[C@@H](CCO)[C@H]([Si](C)(C)c3ccc(OC)cc3)[C@H]2C)c2cc(N3C(=O)c4cccc5cccc3c45)ccc21,composite z-score,[1],-0.1
same,z-score,[2],-7.95 (inactive)
same,z-score,[3],22.3 (active)
same,z-score,[4],-4.22 (inactive)
same,composite z-score,[5],0.168
same,composite z-score,[6],0.017
same,composite z-score,Torsin-1A (Homo sapiens) [7],0.408
same,composite z-score,Torsin-1A (Homo sapiens) [8],0.579
same,composite z-score,[9],0.567
same,z-score,[10],1.29 (inactive)
same,composite z-score,[11],0.0313
same,z-score,[12],24.5 (active)
same,z-score,[13],9.43 (active)
same,z-score,[14],0.0469 (inactive)
same,z-score,[15],2.56 (inactive)
same,z-score,[16],0.0438
same,z-score,[17],-0.167 (inactive)
same,z-score,[18],0.606 (inactive)
same,z-score,[19],1.25
same,z-score,[20],-3.04
O=C(NCc1ccccc1)[C@@H]1c2ccccc2C(=O)N(Cc2ccccc2Cl)[C@H]1c1ccc(CO)cc1,composite z-score,[1],0.531
same,z-score,[2],-1.32 (inactive)
same,z-score,[3],-0.152 (inactive)
same,z-score,[4],-0.918 (inactive)
same,composite z-score,[5],0.527
same,composite z-score,[6],-0.119
same,composite z-score,Torsin-1A (Homo sapiens) [7],1.1
same,composite z-score,Torsin-1A (Homo sapiens) [8],0.759
same,composite z-score,[9],1.54
same,z-score,[10],2.17 (inactive)
same,composite z-score,[11],0.139
same,z-score,[12],1.79 (inactive)
same,z-score,[13],-0.576 (inactive)
same,z-score,[14],-0.0527 (inactive)
same,z-score,[15],-1.17 (inactive)
same,z-score,[16],0.894
same,z-score,[17],-0.932 (inactive)
same,z-score,[18],0.992 (inactive)
same,z-score,[19],-0.544
same,z-score,[20],0.703
C=CCNC(=O)[C@H]1[C@@H]2C(=O)O[C@@H](c3ccccc3)[C@@H](c3ccccc3)N2[C@@H](c2ccc(OCCO)cc2)[C@]12C(=O)Nc1ccc(C#CCCO)cc12,composite z-score,[1],-0.09
same,z-score,[2],-2.34 (inactive)
same,z-score,[3],0.0384 (inactive)
same,z-score,[4],0.8 (inactive)
same,composite z-score,[5],-0.0494
same,composite z-score,[6],-0.0639
same,composite z-score,Torsin-1A (Homo sapiens) [7],0.234
same,composite z-score,Torsin-1A (Homo sapiens) [8],0.21
same,composite z-score,[9],1.06
same,z-score,[10],2.32 (inactive)
same,composite z-score,[11],0.0793
same,z-score,[12],4.5 (inactive)
same,z-score,[13],-0.407 (inactive)
same,z-score,[14],-0.144 (inactive)
same,z-score,[15],-2.03 (inactive)
same,z-score,[16],2.16
same,z-score,[17],2.4 (inactive)
same,z-score,[18],1.18 (inactive)
same,z-score,[19],0.572
same,z-score,[20],0.109
COc1ccc([Si](C)(C)[C@@H]2[C@@H](CC(=O)N3CCC[C@H]3CO)O[C@]3(C(=O)N(Cc4ccc(I)cc4)c4ccccc43)[C@H]2C)cc1,composite z-score,[1],0.229
same,z-score,[2],-4.55 (inactive)
same,z-score,[3],0.105 (inactive)
same,z-score,[4],-1.86 (inactive)
same,composite z-score,[5],0.983
same,composite z-score,[6],-0.109
same,composite z-score,Torsin-1A (Homo sapiens) [7],0.626
same,composite z-score,Torsin-1A (Homo sapiens) [8],0.199
same,composite z-score,[9],0.646
same,z-score,[10],1.97 (inactive)
same,composite z-score,[11],0.0677
same,z-score,[12],5.17 (inactive)
same,z-score,[13],0.0509 (inactive)
same,z-score,[14],-0.7 (inactive)
same,z-score,[15],-1.17 (inactive)
same,z-score,[16],2.62
same,z-score,[17],2.26 (inactive)
same,z-score,[18],0.932 (inactive)
same,z-score,[19],4
same,z-score,[20],-0.298
C=C(/C(=C/C[C@H](OC(=O)c1ccncc1)c1cccc(OCCO)c1)c1cc(C(=O)OC)ccc1OC)C(C)C,composite z-score,[1],-0.158
same,z-score,[2],-2.09 (inactive)
same,z-score,[3],8.57 (active)
same,z-score,[4],-0.669 (inactive)
same,composite z-score,[5],0.0287
same,composite z-score,[6],-0.05
same,composite z-score,Torsin-1A (Homo sapiens) [7],0.607
same,composite z-score,Torsin-1A (Homo sapiens) [8],0.568
same,composite z-score,[9],0.948
same,z-score,[10],1.17 (inactive)
same,composite z-score,[11],-0.0984
same,z-score,[12],10.2 (active)
same,z-score,[13],-0.289 (inactive)
same,z-score,[14],1.66 (inactive)
same,z-score,[15],-1.19 (inactive)
same,z-score,[16],0.402
same,z-score,[17],1.62 (inactive)
same,z-score,[18],0.0371 (inactive)
same,z-score,[19],-1.71
same,z-score,[20],0.396
CCCCCN1CC=CC23O[C@@H]4/C=C\CCC(C)OC(=O)C4[C@H]2C(=O)N(CCO)[C@@H]3C1=O (stereo not given in full),composite z-score,[1],-0.376
same,z-score,[2],-0.989 (inactive)
same,z-score,[3],1.02 (inactive)
same,z-score,[4],-1.06 (inactive)
same,composite z-score,[5],-0.877
same,composite z-score,[6],-0.233
same,composite z-score,Torsin-1A (Homo sapiens) [7],0.615
same,composite z-score,Torsin-1A (Homo sapiens) [8],0.816
same,composite z-score,[9],-0.542
same,z-score,[10],2.08 (inactive)
same,composite z-score,[11],-0.147
same,z-score,[12],2.04 (inactive)
same,z-score,[13],0.402 (inactive)
same,z-score,[14],0.944 (inactive)
same,z-score,[15],0.0613 (inactive)
same,z-score,[16],0.0564
same,z-score,[17],1.88 (inactive)
same,z-score,[18],-0.354 (inactive)
same,z-score,[19],2.5
same,z-score,[20],0.414

# — PubChem BioAssay
